Results taken from ChEMBL document CHEMBL1157539, “Thousands of chemical starting points for antimalarial lead identification” (Nature, 2010).

Assays:
Type in all cases: functional
Plasmodium falciparum [1] = assay: GSK_TCMDC: Inhibition of Plasmodium falciparum 3D7 in whole red blood cells, using parasite LDH activity as an index of growth. Test compounds present at 2uM
Plasmodium falciparum [2] = assay: GSK_TCMDC: Inhibition of Plasmodium falciparum Dd2 in whole red blood cells, using parasite LDH activity as an index of growth. Test compounds present at 2uM
HepG2 = assay: GSK_TCMDC: Percent inhibition of human HepG2 cell line. Test compounds present at 10uM.

O=C(Nc1cccc(-c2ccc(CN3CCCC3)cc2)c1)c1ccc(F)cc1.O=C(O)C(F)(F)F
Inhibition (Plasmodium falciparum [1]): 92% | Inhibition (Plasmodium falciparum [2]): 9% | Inhibition (HepG2): 23%

Cc1ccc2nc(-c3ccc(/C=C/C(=O)NC4CCN(Cc5ccccc5)CC4)cc3)[nH]c2c1C
Inhibition (Plasmodium falciparum [1]): 100% | Inhibition (Plasmodium falciparum [2]): 92% | Inhibition (HepG2): 22%

COc1c(C2CCN(CCCCNC(=O)c3noc(-c4ccc(C#N)cc4)n3)CC2)ccc2c1CCCC2
Inhibition (Plasmodium falciparum [1]): 99% | Inhibition (Plasmodium falciparum [2]): 0% | Inhibition (HepG2): 32%

NC(=O)c1cnc2ccc(-c3cncs3)cc2c1Nc1ccc(F)c(Cl)c1
Inhibition (Plasmodium falciparum [1]): 97% | Inhibition (Plasmodium falciparum [2]): 99% | Inhibition (HepG2): 3%

CN1CCN(c2ccnc3ccc(NC(=O)Nc4ccc(-c5ccncc5)c5ccccc45)cc23)CC1
Inhibition (Plasmodium falciparum [1]): 100% | Inhibition (Plasmodium falciparum [2]): 84% | Inhibition (HepG2): 76%

COCCn1c(C)cc(C(=O)CN2C(=O)NC(C)(c3ccc(C(C)(C)C)cc3)C2=O)c1C (configuration not stated)
Inhibition (Plasmodium falciparum [1]): 97% | Inhibition (Plasmodium falciparum [2]): 96% | Inhibition (HepG2): 7%

Cl.c1ccc2c(NCCCCCCCCNc3ccnc4ccccc34)ccnc2c1
Inhibition (Plasmodium falciparum [1]): 100% | Inhibition (Plasmodium falciparum [2]): 35% | Inhibition (HepG2): 57%

O=C(NCCN1CCCC1)c1cccc(Nc2nccc(Nc3ccc(Oc4ccccc4)cc3)n2)c1
Inhibition (Plasmodium falciparum [1]): 100% | Inhibition (Plasmodium falciparum [2]): 18% | Inhibition (HepG2): 33%

O=C(N[C@@H](Cc1ccccc1)C(=O)NCCN1CCCCC1)c1ccc(O)c(-c2ccc(Cl)c(Cl)c2)c1
Inhibition (Plasmodium falciparum [1]): 99% | Inhibition (Plasmodium falciparum [2]): 97% | Inhibition (HepG2): 6%

O=C(O)C(F)(F)F.c1ccc(CN2CCC(NCc3ccccc3-c3ccc(CNC4CCCC4)cc3)CC2)cc1
Inhibition (Plasmodium falciparum [1]): 100% | Inhibition (Plasmodium falciparum [2]): 33% | Inhibition (HepG2): 38%

CN1CCC(N2CCN(CCOc3cc(NC(=O)/C=C/c4ccccc4Cl)ccc3Br)CC2)CC1.O=C(O)C(=O)O
Inhibition (Plasmodium falciparum [1]): 100% | Inhibition (Plasmodium falciparum [2]): 99% | Inhibition (HepG2): 36%

Fc1cccc(COc2ccc(Nc3ncnc4sc(C#CC5CCCCN5)cc34)cc2Cl)c1.O=C(O)C(F)(F)F (configuration not stated)
Inhibition (Plasmodium falciparum [1]): 100% | Inhibition (Plasmodium falciparum [2]): 100% | Inhibition (HepG2): 30%

CN1CCN(CCCN(Cc2ccc(-c3cccc(CNC4CCCC4)c3)cc2)C(=O)Nc2ccccc2)CC1.O=C(O)C(F)(F)F
Inhibition (Plasmodium falciparum [1]): 92% | Inhibition (Plasmodium falciparum [2]): 76% | Inhibition (HepG2): 28%

O=C(Nc1cccc(-c2nc3ccccc3s2)c1)c1ccccc1[N+](=O)[O-]
Inhibition (Plasmodium falciparum [1]): 85% | Inhibition (Plasmodium falciparum [2]): 9% | Inhibition (HepG2): 0%

Clc1ccc(CNc2ccnc(NCCc3coc4ccccc34)n2)c(Cl)c1
Inhibition (Plasmodium falciparum [1]): 86% | Inhibition (Plasmodium falciparum [2]): 39% | Inhibition (HepG2): 26%

CC(C)(C)c1nn(-c2ccccc2)c2[nH]c(=O)c(CNC3CCCCC3)cc12
Inhibition (Plasmodium falciparum [1]): 83% | Inhibition (Plasmodium falciparum [2]): 76% | Inhibition (HepG2): 6%

CC(ON1C(N)=NC(N)=NC1(C)C)c1ccccc1 (configuration not stated)
Inhibition (Plasmodium falciparum [1]): 96% | Inhibition (Plasmodium falciparum [2]): 58% | Inhibition (HepG2): 65%

CCOC(=O)CCCCOc1c(OC)cc(Cc2cnc(N)nc2N)cc1OC
Inhibition (Plasmodium falciparum [1]): 95% | Inhibition (Plasmodium falciparum [2]): 0% | Inhibition (HepG2): 0%

CC(C)(CNCCOc1ccc(Cl)cc1)c1nc(-c2ccnc(N)n2)c(-c2ccc(Cl)c(O)c2)[nH]1.Cl
Inhibition (Plasmodium falciparum [1]): 97% | Inhibition (Plasmodium falciparum [2]): 19% | Inhibition (HepG2): 45%

Cc1nc(-c2cccc(Nc3nccc(NCC(O)c4cccc(F)c4)n3)c2)cs1 (configuration not stated)
Inhibition (Plasmodium falciparum [1]): 98% | Inhibition (Plasmodium falciparum [2]): 59% | Inhibition (HepG2): 39%

O=C(Nc1ccc(-c2csc(-c3nc4ccccc4[nH]3)c2)cc1)Nc1ccsc1
Inhibition (Plasmodium falciparum [1]): 100% | Inhibition (Plasmodium falciparum [2]): 17% | Inhibition (HepG2): 50%

Cc1cccc2nc(-c3cccc(-c4ccc(NC(=O)c5ccncc5)cc4)c3)[nH]c12
Inhibition (Plasmodium falciparum [1]): 98% | Inhibition (Plasmodium falciparum [2]): 74% | Inhibition (HepG2): 34%

CC(=O)Nc1ccc(CN2CCC(CNC(=O)c3cc(-c4cccc(Cl)c4)cs3)C2)cc1.O=C(O)C(F)(F)F (configuration not stated)
Inhibition (Plasmodium falciparum [1]): 91% | Inhibition (Plasmodium falciparum [2]): 1% | Inhibition (HepG2): 24%

CN(C)CCC(O)(c1ccc(Br)cc1)c1cccnc1 (configuration not stated)
Inhibition (Plasmodium falciparum [1]): 96% | Inhibition (Plasmodium falciparum [2]): 1% | Inhibition (HepG2): 22%

Cc1cc2c(NC(=O)NC3CCN(CCc4cccc(Cl)c4)CC3)cccc2cn1.Cl
Inhibition (Plasmodium falciparum [1]): 100% | Inhibition (Plasmodium falciparum [2]): 27% | Inhibition (HepG2): 12%

Br.CC(=O)CSC(C=Cc1ccc(N(C)C)cc1)=Nc1ccccc1
Inhibition (Plasmodium falciparum [1]): 81% | Inhibition (Plasmodium falciparum [2]): 42% | Inhibition (HepG2): 38%

CCCCNCc1ccc(-c2nc(CN(Cc3ccc(Cl)c(Cl)c3)S(=O)(=O)c3ccc(NC(C)=O)cc3)cs2)cc1.O=C(O)C(F)(F)F
Inhibition (Plasmodium falciparum [1]): 96% | Inhibition (Plasmodium falciparum [2]): 20% | Inhibition (HepG2): 30%

CCNc1cc(C)nc(Nc2ccc(NC(=O)Cc3ccc(OC)cc3)cc2)n1
Inhibition (Plasmodium falciparum [1]): 100% | Inhibition (Plasmodium falciparum [2]): 47% | Inhibition (HepG2): 30%

COCCn1c(C)nc2ccccc2c1=O
Inhibition (Plasmodium falciparum [1]): 89% | Inhibition (Plasmodium falciparum [2]): 67% | Inhibition (HepG2): 0%

Cc1nc(-c2ccc(-c3ccc(NC(=O)Nc4ccc(I)c(OCCN(C)C)c4)cc3)c(C)c2)no1.Cl
Inhibition (Plasmodium falciparum [1]): 100% | Inhibition (Plasmodium falciparum [2]): 92% | Inhibition (HepG2): 47%

Cc1ccc(-n2cc(CNCCc3nc(C)c[nH]3)c(-c3ccc(F)cc3)n2)cc1
Inhibition (Plasmodium falciparum [1]): 86% | Inhibition (Plasmodium falciparum [2]): 12% | Inhibition (HepG2): 15%

CC(=O)COc1c(C2CCN(CCCCNC(=O)c3ccc(-c4ccc(C(F)(F)F)cc4)cc3)CC2)ccc2c1CCCC2
Inhibition (Plasmodium falciparum [1]): 99% | Inhibition (Plasmodium falciparum [2]): 53% | Inhibition (HepG2): 100%

O=C(Nc1ccccc1)N(Cc1ccc(-c2ccc(CNC3CCCC3)cc2)cc1)C1CCN(Cc2ccccc2)CC1.O=C(O)C(F)(F)F
Inhibition (Plasmodium falciparum [1]): 100% | Inhibition (Plasmodium falciparum [2]): 61% | Inhibition (HepG2): 34%

CC[C@H](N/C(=N\c1cccc(Cl)c1Cl)Nc1ccc(C#N)cc1O)c1ccccc1
Inhibition (Plasmodium falciparum [1]): 91% | Inhibition (Plasmodium falciparum [2]): 71% | Inhibition (HepG2): 0%

Cc1c(C(=O)NCc2ccncc2)sc2nc(-c3cccc([N+](=O)[O-])c3)cn12
Inhibition (Plasmodium falciparum [1]): 97% | Inhibition (Plasmodium falciparum [2]): 29% | Inhibition (HepG2): 18%

Cc1cnc(NCC2CCCCC2)nc1NCC(=O)Nc1ccccc1.O=C(O)C(F)(F)F
Inhibition (Plasmodium falciparum [1]): 90% | Inhibition (Plasmodium falciparum [2]): 51% | Inhibition (HepG2): 21%

O=C(O)C(F)(F)F.c1ccc2c(c1)CN(CC1CCOCC1)CC1(CCN(Cc3c[nH]c4cnccc34)CC1)O2
Inhibition (Plasmodium falciparum [1]): 99% | Inhibition (Plasmodium falciparum [2]): 7% | Inhibition (HepG2): 21%

O=C(C=Cc1ccc(Cl)c(Cl)c1)NCCCCCN1CCCC(CCCNC(=O)c2sc3ccccc3c2Cl)C1 (configuration not stated)
Inhibition (Plasmodium falciparum [1]): 88% | Inhibition (Plasmodium falciparum [2]): 32% | Inhibition (HepG2): 82%

CCOc1ccc(Br)cc1/C=C/C(=O)Nc1ccc2c(c1)CN(C)CCC2.O=C(O)C(F)(F)F
Inhibition (Plasmodium falciparum [1]): 97% | Inhibition (Plasmodium falciparum [2]): 37% | Inhibition (HepG2): 18%

Fc1ccc2[nH]c(-c3cccc(-c4cccc(CNCCc5ccncc5)c4)c3)nc2c1.O=C(O)C(F)(F)F
Inhibition (Plasmodium falciparum [1]): 100% | Inhibition (Plasmodium falciparum [2]): 88% | Inhibition (HepG2): 22%

Nc1ccc(Oc2ccc(Cc3cnc(N)nc3N)cc2)cc1
Inhibition (Plasmodium falciparum [1]): 86% | Inhibition (Plasmodium falciparum [2]): 5% | Inhibition (HepG2): 10%

COc1cccc(CN2CCCC(OC(c3ccccc3)c3ccccc3)C2)c1O.O=C(O)C(F)(F)F (configuration not stated)
Inhibition (Plasmodium falciparum [1]): 90% | Inhibition (Plasmodium falciparum [2]): 73% | Inhibition (HepG2): 19%

CCCCn1c(SC(C)C)nc2c(c1=O)C1(CCCCC1)Cc1ccccc1-2
Inhibition (Plasmodium falciparum [1]): 99% | Inhibition (Plasmodium falciparum [2]): 60% | Inhibition (HepG2): 1%

OC(CNc1ccnc(Nc2cccc(Cl)c2)n1)c1cccc(C(F)(F)F)c1 (configuration not stated)
Inhibition (Plasmodium falciparum [1]): 100% | Inhibition (Plasmodium falciparum [2]): 98% | Inhibition (HepG2): 11%

CC(C)CCN1CCC(Oc2ccc(NC(=O)c3ccc4ncccc4c3)cc2Cl)C1.O=C(O)C(F)(F)F (configuration not stated)
Inhibition (Plasmodium falciparum [1]): 95% | Inhibition (Plasmodium falciparum [2]): 14% | Inhibition (HepG2): 33%

C=C[C@H]1CN(CCCCCCC)CC[C@H]1CC(=O)Nc1cnnc2ccc(OC)cc12.O=C(O)C(=O)O
Inhibition (Plasmodium falciparum [1]): 100% | Inhibition (Plasmodium falciparum [2]): 100% | Inhibition (HepG2): 12%

CN(C)CCN(C)Cc1nc(-c2ccc3c(Nc4ccc(Oc5ccccc5)cc4)ccnc3c2)cs1
Inhibition (Plasmodium falciparum [1]): 100% | Inhibition (Plasmodium falciparum [2]): 100% | Inhibition (HepG2): 27%

COc1ccc2[nH]cc(C3CCN(CCCCCNC(=O)c4ccc(-c5ccccc5)cc4)CC3)c2c1
Inhibition (Plasmodium falciparum [1]): 96% | Inhibition (Plasmodium falciparum [2]): 16% | Inhibition (HepG2): 50%

COc1ccccc1/C=C/C(=O)NC1CCC(CCN2CCc3ccc(-c4cc(C)no4)cc3CC2)CC1.Cl (configuration not stated)
Inhibition (Plasmodium falciparum [1]): 95% | Inhibition (Plasmodium falciparum [2]): 11% | Inhibition (HepG2): 47%
